Screens: PubChem BioAssay, National Center for Advancing Translational Sciences (NCATS)
TSG101-PTAP inh: blocks PTAP binding to human TSG101, validation | 44,000 tested, under 10 active | Fluorescence polarization, FITC-PTAP peptide/Tsg101, 20 min | Potency, µM (series often up to 115 µM), hits mostly inhibitors; also: potency is read from the fitted curve at half-maximal effect; 0% is about no effect
Target sequence (Q99816 whole entry, looked up): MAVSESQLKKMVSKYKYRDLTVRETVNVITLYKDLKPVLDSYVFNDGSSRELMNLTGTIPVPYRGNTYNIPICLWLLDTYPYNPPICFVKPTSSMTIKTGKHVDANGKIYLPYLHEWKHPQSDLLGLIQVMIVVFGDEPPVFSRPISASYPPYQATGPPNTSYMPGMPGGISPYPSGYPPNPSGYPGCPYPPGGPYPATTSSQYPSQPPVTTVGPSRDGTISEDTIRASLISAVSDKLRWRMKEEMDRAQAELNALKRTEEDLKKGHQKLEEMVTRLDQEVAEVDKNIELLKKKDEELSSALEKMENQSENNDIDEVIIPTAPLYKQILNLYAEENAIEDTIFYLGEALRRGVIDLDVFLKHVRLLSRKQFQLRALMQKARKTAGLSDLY
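Read-out is FITC fluorescence polarization. Compounds were added to Tsg101 binding domain (10 uM final), then FITC-PTAP peptide (50 nM final), 20 min at r.t. Total S+P intensity flags fluorescent compounds.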
GALK inh: GALK (human) enzyme inhibition | 44,000 tested, under 10 active | recombinant GALK, Kinase-Glo ATP luminescence, 1 h | AID 1347072 | Potency, µM (top dose mostly 57.5 µM), for the others: top-dose activity, negative = inhibition, usual class: inhibitors | P51570;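 also: plate controls were full GALK reaction for no effect and reaction lacking GALK for full effect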
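Reactions with and without enzyme served as controls. GALK at 5 nM phosphorylates 100 uM galactose using 35 uM ATP (HEPES pH 8.0, Mg2+) for 1 h at RT, with luminescence read 10 min after adding Kinase-Glo Plus.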
PMP22 txn prim: modulates PMP22 transcription in S16 Schwann cells. S16 Pmp22-F2sN Schwann cells, FLuc/NLuc coincidence luminescence, 24 h. Potency, µM (top dose mostly 57.5 µM), for inactives: at the highest dose activity change, negative = inhibition, most hits filed as inhibitors. hit rate 2% among 43,000; active = clear falling dose curves in both reporters; inconclusive = both reporters move, but less clearly or upward; inactive = either reporter flat; the % is the NLuc reporter signal; also: potency is read from the fitted curve at half-maximal effect; % is scaled to controls: 0 for no effect and ±100 for the full control effect
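Schwann cells carrying the coincidence reporter were exposed to library compounds for 24 h at 37C, then lysed and read for FLuc and, after quenching, NLuc luminescence on a CCD imager.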
S16 viability: cytotoxicity in S16 Pmp22-F2sN Schwann cells; S16 Pmp22-F2sN Schwann cells viability, CellTiter-Glo, 24 h; Potency, µM (top dose mostly 57.5 µM), without a hit: at the top dose activity change, negative = cytotoxicity, hits mostly cytotoxic; hit rate 0.48% among 43,000; also: potency is read from the fitted curve at half-maximal effect; % is scaled to controls: 0 for no effect and ±100 for the full control effect; nearly all actives have a fitted effect of over 65% in size
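Viability was measured by CellTiter-Glo luminescence (15 min, room temperature). This followed 24 h at 37 °C of compound exposure (23 nL pin transfer) in S16 Pmp22-F2sN Schwann cells, 500-1,000 per well.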
mTORC1 inh: mTORC1 pathway inhibition measured by phospho-rpS6. Tsc2-/- p53-/- MEF, phospho-rpS6 immunofluorescence/PI, 24 h. Potency, µM (top dose mostly 38.3 µM), for inactives: top-dose activity change, negative = inhibition, most hits filed as inhibitors. hit rate 0.78% among 44,000. AID 493208;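 also: potency is read from the fitted curve at half-maximal effect; plate controls were DMSO for no effect and rapamycin for full effect; nearly all actives have a fitted effect of over 50% in size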
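Read-out: phospho-S6 Alexa-488 intensity over PI intensity per well, scored as % active cells using thresholds from rapamycin (7.5 nM) and DMSO controls. Tsc2-/-, p53-/- MEFs exposed to compound for 24 h; PI cell count recorded as viability.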
NLuc saturating: counter-screen for PMP22 expression modulators: NanoLuc inhibition, saturating substrate; hit rate 4% among 690; AID 1508638; shares compounds with PMP22 txn prim; Secreted NLuc enzyme (filtered S16 cell medium), Nano-Glo luminescence; Potency, µM (highest dose often 57.5 µM), without a hit: at the highest dose activity change, negative = inhibition, actives largely listed as inhibitors; also: potency is read from the fitted curve at half-maximal effect; % is scaled to controls: 0 for no effect and ±100 for the full control effect
NLuc Km ctr: counter-screen for PMP22 expression modulators: NanoLuc inhibition at Km. shares compounds with PMP22 txn prim. secreted NLuc enzyme, coelenterazine luminescence, Km conditions. Potency, µM (highest dose often 57.5 µM), for inactives: at the top dose activity change, negative = inhibition, usual class: inhibitors. hit rate 5% among 690. AID 1508639; also: potency is read from the fitted curve at half-maximal effect; % is scaled to controls: 0 for no effect and ±100 for the full control effect
FLuc counter: counter-screen for PMP22 expression modulators: firefly luciferase inhibition; 690 tested, under 10 active; shares compounds with PMP22 txn prim; Potency, µM (doses to about 57.5 µM), inactives show at the top dose activity, negative = inhibition, actives largely listed as inhibitors; AID 1508640; purified P. pyralis FLuc, luminescence, 10 min; also: % of control where 0% means no effect
S16 F2sN tox cnf: S16 Schwann cell cytotoxicity, confirmatory; Potency, µM (top dose mostly 57.5 µM), for inactives: top-dose activity change, negative = viability loss, hits mostly cytotoxic; S16 Schwann cells viability, CellTiter-Glo ATP luminescence, 24 h; shares compounds with PMP22 txn prim; hit rate 7% among 690; also: potency is read from the fitted curve at half-maximal effect; % is scaled to controls: 0 for no effect and ±100 for the full control effect
PMP22 txn conf: PMP22 transcription modulation, confirmatory; shares compounds with PMP22 txn prim; S16 Schwann cells Pmp22-F2sN, dual luciferase, 24 h; Potency, µM (highest dose often 57.5 µM), without a hit: at the top dose activity change, negative = inhibition, most hits filed as inhibitors; hit rate 22% among 690; AID 1508646; active = clear falling dose curves in both reporters; inconclusive = both reporters move, but less clearly or upward; inactive = either reporter flat; the % is the FLuc reporter signal; also: potency is read from the fitted curve at half-maximal effect
PMP22 prot conf: rat PMP22 protein level modulation, confirmatory; shares compounds with PMP22 txn prim; S16 Schwann cells Pmp22-HiBiT, luminescence, 48 h; Potency, µM (titrated, usually from 27.9 µM), inactives show at the top dose activity change, negative = inhibition, actives largely listed as inhibitors; 95 tested, under 10 active; AID 1508647
Target sequence (P25094 whole entry, looked up): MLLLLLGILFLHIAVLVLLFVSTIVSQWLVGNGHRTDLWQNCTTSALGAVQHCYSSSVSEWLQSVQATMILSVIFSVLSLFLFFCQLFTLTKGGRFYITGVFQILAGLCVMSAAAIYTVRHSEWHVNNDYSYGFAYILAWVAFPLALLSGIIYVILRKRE
* hit, by the source's call; i = inactive; ? = inconclusive; . = no result shown. Compounds with a hit are over-represented: about 2.8% of the library has one in this group of screens. Unless noted, calls follow the shape of the dose curve; as a rule, active = well fitted curve in the direction sought with a large enough effect; inconclusive = small, poorly fitted or top-dose-only effect, or another doubt; inactive = no such curve, though single readings can be large; an effect the other way counts as inactive or inconclusive.

SMILES | TSG101-PTAP inh | GALK inh | PMP22 txn prim | S16 viability | mTORC1 inh | NLuc saturating | NLuc Km ctr | FLuc counter | S16 F2sN tox cnf | PMP22 txn conf | others
Cc1ccc(C(c2sc3nc(-c4ccco4)nn3c2O)N2CCN(Cc3ccccc3)CC2)cc1 (configuration not stated) | i | -1.5% | ? | 14.1% | 0.5% | . | . | . | . | .
Cc1[nH]c2ccc(C(=O)NCCc3ccccc3Cl)cc2c1C | i | 0.0% | 8.9% | -20.4% | -5.3% | . | . | . | . | .
COc1ccccc1-c1cc(C(F)(F)F)nc(S(=O)(=O)CCCC(=O)Nc2cc(OC)c(OC)c(OC)c2)n1 | i | 1.2% | -0.3% | 8.2% | 0.0% | . | . | . | . | .
Cc1ccc(S(=O)(=O)Cc2ccc(C(=O)N3CCN(c4cccc(C)c4C)CC3)o2)cc1 | i | 3.7% | 13.9µM* | -18.7% | ? | -9.4% | 1.7% | 5.0% | -17.3% | ?
COc1ccc(-c2noc(CSc3nnc(-c4ccncc4)n3-c3ccc(C)cc3)n2)cc1 | i | -11.7% | 8.91µM* | -23.0% | -4.2% | ? | ? | -12.5% | -24.4% | 3.69µM* | PMP22 prot conf=?
Cc1cc(C)cc(Nc2cc(C(=O)NCCCN(C)C3CCCCC3)c3ccccc3n2)c1 | i | 8.6% | 8.91µM* | ? | 4.14µM* | -4.9% | 0.3% | ? | 17.2µM* | 15.3µM*
CCn1c(=O)cc(OCC(=O)N2CCN(c3ccccc3OC)CC2)c2ccccc21 | i | 2.0% | 17µM* | -11.6% | -0.2% | -13.7% | -17.3% | 5.2% | 9.2% | -12.4%
CC1=Nc2cc(C(=O)NCc3ccccc3Cl)ccc2Sc2c(C)ccc(C)c21 | i | 6.7% | 10.1µM* | 0.2% | -16.6% | -15.7% | 0.1% | -13.4% | 7.0% | ?
CC(CNC(=O)CCn1c(=O)c2cccn2c2ccc(F)cc21)c1ccccc1 (configuration not stated) | i | 0.0% | ? | -0.8% | -4.6% | . | . | . | . | .
CCN1CCN(c2ccc(NS(=O)(=O)c3c(C)nc4sccn4c3=O)cc2Cl)CC1 | i | 0.7% | 8.91µM* | -12.7% | -17.2% | -6.7% | -0.6% | -12.2% | ? | -21.7%
COC(=O)c1ccc(CSc2nc3c([nH]c4ccccc43)c(=O)n2-c2cccc(Cl)c2)o1 | i | 0.9% | 17.9µM* | 13.2% | -2.4% | ? | -18.0% | -0.2% | ? | 6.11µM*
Cc1cccc(N2CCN(C(=O)Cn3c(-c4cccs4)cc4ccccc43)CC2)c1C | i | 2.2% | ? | 1.1% | 0.4% | . | . | . | . | .
COc1ccccc1N1CCN(CCCNC(=O)c2nnc(Cc3c(F)cccc3Cl)o2)CC1 | i | -7.1% | 13.4µM* | -2.7% | -8.3% | -1.0% | 0.7% | 10.0% | -9.4% | -23.2%
Cc1ccc(NC(=O)/C(C#N)=C/c2cc(C)n(-c3ccc(Br)cc3)c2C)cc1C | i | -17.9% | 11.9µM* | -9.9% | 3.2% | 0.2% | -2.3% | -2.1% | 7.7% | ?
CCN(CC)c1ccc(NC(=O)C2COc3ccc(OC)cc3C2)c(C)c1 (configuration not stated) | i | 1.4% | 11.7µM* | ? | -14.2% | -8.0% | -1.6% | -2.6% | ? | 14.5µM* | PMP22 prot conf=?
CCN(CC)CCOC(=O)c1ccc(NC(=O)Cn2ncc3c([nH]c4ccc(C)cc43)c2=O)cc1 | i | -0.3% | 10µM* | ? | 5.9% | -5.4% | -1.6% | 4.4% | 15.3µM* | 12.9µM*
Cc1ccc(CSc2nc3ccc(NC(=O)COc4ccc(F)cc4)cc3s2)cc1 | i | 0.6% | -8.3% | 6.5% | -1.0% | . | . | . | . | .
CCc1ccccc1Nc1sc(C(=O)c2cccc(OC)c2)c(N)c1S(=O)(=O)c1ccccc1 | i | -0.2% | -2.3% | 6.2% | -6.3% | . | . | . | . | .
CCCCCS(=O)(=O)c1oc(-c2cccs2)nc1S(=O)(=O)c1ccc(C)cc1 | i | 0.0% | 13.4µM* | ? | 3.7% | -8.9% | 2.4% | -2.0% | ? | 17.2µM* | PMP22 prot conf=35.9%
CCOc1ccc(NC(=O)CSc2oc(-c3ccc(F)cc3)nc2S(=O)(=O)c2ccc(C)cc2)cc1 | i | 6.7% | 11.9µM* | 1.8% | 2.93µM* | -2.0% | -0.4% | 1.7% | ? | 14.5µM* | PMP22 prot conf=25.3%
COc1ccc(NC(=O)Cn2cnc3ccc(S(=O)(=O)N4CCC(C)CC4)cc3c2=O)cc1OC | i | 0.1% | ? | 7.3% | 2.6% | . | . | . | . | .
COc1ccc(-c2cc3nc(C)c(CCC(=O)N4CCN(c5cc(C)ccc5C)CC4)c(C)n3n2)c(OC)c1 | i | 0.8% | 14.2µM* | 20.6% | -5.3% | ? | -0.2% | -5.1% | -7.4% | -38.9%
COc1ccc(Cn2ccc3nc(C)c(C(=O)N4CCN(c5cccc(OC)c5)CC4)cc3c2=O)cc1 | i | -2.1% | -24.7% | -14.0% | -14.1% | . | . | . | . | .
Cc1cccc(NC(=O)Cn2c(=O)oc3cc(S(=O)(=O)NCc4ccccc4)ccc32)c1 | i | -0.9% | 10.6µM* | -10.4% | 0.4% | -1.6% | -17.9% | 4.6% | -2.8% | -15.9%
O=C1CS(=O)(=O)C2(C(=O)N(Cc3ccccc3Cl)c3ccccc32)N1c1ccc(F)cc1 (configuration not stated) | i | -0.4% | ? | 2.4% | 3.8% | . | . | . | . | .
CCOC(=O)c1cccc(NC(=O)c2cc3cc4ccc(C)cc4nc3s2)c1 | i | 3.4% | 11.3µM* | 12.9% | -2.0% | -4.9% | 0.2% | -17.0% | ? | 19.3µM*
COC(=O)c1ccc(CSc2nc3c([nH]c4ccccc43)c(=O)n2-c2cccc(OC)c2)o1 | i | -5.3% | -23.8% | -7.5% | -8.7% | . | . | . | . | .
